# Sampled rows, rich in hits. Any-hit rate of the full collection: about 0.99%.
# BLM helicase inh-1: qHTS Assay for Inhibitors of Bloom's syndrome helicase (BLM). recombinant BLM DNA unwinding, fluorescence dequenching. actives 0.2% (n = 350,000). Potency, µM (highest dose often 56.1 µM), inactives show at the top dose activity change, negative = inhibition, usual class: inhibitors. RecQ-like DNA helicase BLM (Homo sapiens), P54132;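 also: plate controls were vehicle for no effect and no enzyme for full effect; nearly all actives have a fitted effect of over 35% in size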
# FEN1 inh-1: qHTS Assay for the Inhibitors of Human Flap endonuclease 1 (FEN1); P39748; Potency, µM (top dose mostly 114 µM), without a hit: at the highest dose activity change, negative = inhibition, hits mostly inhibitors; Recombinant FEN1 flap cleavage, fluorescence, 15 min; actives 0.35% (n = 390,000); also: % is scaled to controls: 0 for no effect and ±100 for the full control effect; nearly all actives have a fitted effect of over 65% in size
#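 Read-out was taken twice, immediately and after 15 min, following addition of 50 nM substrate to 10 nM FEN1 that had sat with test compound for 15 min at room temperature. Curves came from a four-parameter Hill model.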
# L3MBTL1 inh-1: qHTS Assay for the Inhibitors of L3MBTL1. Lethal(3)malignant brain tumor-like protein 1 (Homo sapiens), Q9Y468. AlphaScreen L3MBTL1–H3K9me1 peptide binding. Potency, µM (doses to about 57.1 µM), without a hit: at the highest dose activity, negative = inhibition, most hits filed as inhibitors. actives 0.66% (n = 230,000). AID 485360, 2010; also: % is scaled to controls: 0 for no effect and ±100 for the full control effect; nearly all actives have a fitted effect of over 60% in size
#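 First, the protein-peptide complex forms for 30 min at room temperature (L3MBTL1 50 nM, biotinylated H3K9me1 peptide 75 nM). Next, compounds are pin-transferred and incubated 30 min. Finally, AlphaScreen beads are added and read after 30 min.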
# RECQ1 inh-1: qHTS Assay for Inhibitors of RecQ-Like Dna Helicase 1 (RECQ1). Potency, µM (series often up to 57.3 µM), for inactives: at the top dose activity, negative = inhibition, most hits filed as inhibitors. ATP-dependent DNA helicase Q1 (Homo sapiens), P46063. AID 2549, 2010. actives 0.54% (n = 240,000). RECQ1 DNA unwinding, red fluorescence kinetic read;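 also: plate controls were vehicle for no effect and no enzyme for full effect; nearly all actives have a fitted effect of over 30% in size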
#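 RECQ1T1 50 nM; forked duplex (20 bp + 30-nt ss tails) 200 nM, ATP 2 mM final; pH 8.0, 2 mM MgCl2, 2.5 ug/ml poly(dI-dC); 15 min compound preincubation; discontinuous kinetic read over 2 h at RT.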
# WRN helicase inh-1: qHTS for Inhibitors of WRN Helicase; WRN helicase unwinding, fluorescent forked duplex, kinetic; Potency, µM (top dose mostly 114 µM), for inactives: at the top dose activity change, negative = inhibition, hits mostly inhibitors; actives 0.46% (n = 360,000); AID 651768, 2012; also: % is scaled to controls: 0 for no effect and ±100 for the full control effect; nearly all actives have a fitted effect of over 55% in size
#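 Fluorescence dequenching readout, ex 525 nm/em 598 nm, kinetic mode: forked duplex DNA (100 nM final) with adjacent fluorophore and quencher unwound by WRN (20 nM final) with 2 mM ATP. Compound preincubation 15 min, room temperature.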
# RECQ1 conf: Confirmation qHTS Assay for Inhibitors of RecQ-Like Dna Helicase 1 (RECQ1). RECQ1 helicase DNA unwinding, fluorescence. Potency, µM (doses to about 229 µM), inactives show top-dose activity change, negative = inhibition, actives largely listed as inhibitors. AID 2708, 2010. shares compounds with RECQ1 inh-1. actives 28% (n = 610); also: % is scaled to controls: 0 for no effect and ±100 for the full control effect; nearly all actives have a fitted effect of over 45% in size
# RECQ1 ADP FP: Counterscreen for RECQ1 Inhibitors: ADP Fluorescence Polarization Displacement Assay | shares compounds with RECQ1 inh-1 | ADP fluorescence polarization displacement counterscreen | Potency, µM (top dose mostly 228 µM), inactives show at the top dose activity change, negative = inhibition, usual class: inhibitors | actives 27% (n = 530); also: % is scaled to controls: 0 for no effect and ±100 for the full control effect; nearly all actives have a fitted effect of over 45% in size
# RECQ1 inh-2: Confirmation qHTS Assay for Inhibitors of RecQ-Like Dna Helicase 1 (RECQ1) - Round 2 Cherry Picks. shares compounds with RECQ1 inh-1. recombinant RECQ1 DNA unwinding, red fluorescence. Potency, µM (titrated, usually from 119 µM), inactives show at the highest dose activity, negative = inhibition, most hits filed as inhibitors. actives 15% (n = 1,100); also: % is scaled to controls: 0 for no effect and ±100 for the full control effect; nearly all actives have a fitted effect of over 50% in size
# L3MBTL1 inh-2: qHTS Assay for the Inhibitors of L3MBTL1: Hit Validation; shares compounds with L3MBTL1 inh-1; L3MBTL1 methyl-lysine binding inhibition, biochemical qHTS; Potency, µM, actives largely listed as inhibitors; actives 91% (n = 500); also: nearly all actives have a fitted effect of over 70% in size
# AlphaScreen ctr2: qHTS Assay for the Inhibitors of L3MBTL1: Hit Validationin AlphaScreen Counterscreen; shares compounds with L3MBTL1 inh-1; AlphaScreen counterscreen, signal inhibition; Potency, µM (top dose mostly 57.1 µM), for inactives: at the highest dose activity change, negative = inhibition, most hits filed as inhibitors; 500 tested, under 10 active; also: 0% is about no effect
# FEN1 inh-2: qHTS Assay for the Inhibitors of FEN1: Confirmatory Assay for Cherry-picked Compounds; Potency, µM, actives largely listed as inhibitors; AID 720498, 2013; FEN1 flap cleavage, TAMRA/BHQ2 fluorogenic DNA substrate; shares compounds with FEN1 inh-1; actives 79% (n = 880); also: nearly all actives have a fitted effect of over 60% in size
# WRN helicase inh-2: qHTS for Inhibitors of WRN Helicase: Confirmatory Assay for Cherry-picked Compounds | WRN helicase DNA unwinding, fluorescence kinetic | actives 63% (n = 610) | AID 720497, 2013 | shares compounds with WRN helicase inh-1 | Potency, µM (series often up to 57.1 µM), for the others: at the highest dose activity, negative = inhibition, most hits filed as inhibitors; also: nearly all actives have a fitted effect of over 65% in size
# TO displacement: qHTS for Inhibitors of WRN Helicase: Thiazole Orange DNA Binding Counterscreen | shares compounds with WRN helicase inh-1 | thiazole orange DNA binding displacement, fluorescence | Potency, µM (highest dose often 57.1 µM), for inactives: at the highest dose activity change, negative = inhibition, most hits filed as inhibitors | actives 10% (n = 610);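 also: drop in dye fluorescence marks compound binding to DNA; % is scaled to controls: 0 for no effect and ±100 for the full control effect; nearly all actives have a fitted effect of over 60% in size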
# BLM helicase inh-2: qHTS for Inhibitors of WRN Helicase: BLM Helicase Counterscreen for WRN Inhibitors | shares compounds with WRN helicase inh-1 | Recombinant BLM helicase DNA unwinding, red fluorescence | Potency, µM (highest dose often 57.1 µM), without a hit: top-dose activity change, negative = inhibition, usual class: inhibitors | actives 60% (n = 610); also: nearly all actives have a fitted effect of over 60% in size
# * hit, by the source's call; i = inactive; ? = inconclusive; / = not tested or not shown; [ ] = another dose, or the depositor's remark. Calls follow the shape of the dose curve; as a rule, active = well fitted curve in the direction sought with a large enough effect; inconclusive = small, poorly fitted or top-dose-only effect, or another doubt; inactive = no such curve, though single readings can be large; an effect the other way counts as inactive or inconclusive. Potency is read from the fitted curve at half-maximal effect.
SMILES,BLM helicase inh-1,FEN1 inh-1,L3MBTL1 inh-1,RECQ1 inh-1,WRN helicase inh-1,RECQ1 inh-2,FEN1 inh-2,others
CCN1CCN(c2nc(Nc3ccc(NC(C)=O)cc3)nc(Nc3ccc(NC(C)=O)cc3)n2)CC1,17.8µM*,?,/,31.6µM*,25.1µM*,22.4µM*,?,
CCc1nnc(NS(=O)(=O)c2ccc(N/C=C\C(=O)c3cccc4ccccc34)cc2)s1,-2.5%,-8.8%,-5.6%,?,26.7µM*,?,/,WRN helicase inh-2=24.1µM*;TO displacement=-20.6%;BLM helicase inh-2=27.1µM*
CC(O)c1cccc(NC(=O)C2CCCCC2)c1 (centres undefined),1.4%,-0.2%,1.7%,23.0%,-5.5%,/,/,
C/C(Cl)=C\Cn1c(=O)c2c(nc3n2CCS3)n(C)c1=O,-0.5%,6.4%,5.2%,11.0%,-7.1%,/,/,
CCC1=NN2C(=N)/C(=C\c3ccc(OCc4cc(=O)n5nc(CC)sc5n4)c(OC)c3)C(=O)N=C2S1,14.1µM*,50.1µM*,?,7.08µM*,-31.6%[11.6 µM],?,37.9*,
Cc1csc2ncc(C(=O)NCc3ccc4c(c3)OCO4)c(=O)n12,-2.3%,-19.2%,-10.4%,14.0%,-2.2%,/,/,
COc1cccc(C(C(=O)NCc2ccco2)N(C(=O)Cn2nnc3ccccc32)C2CC2)c1OC (centres undefined),-0.6%,9.4%,-4.8%,?,-0.9%[57.1 µM],-10.6%,/,
CC(C)OCC1CC(CC(=O)NC(=S)Nc2cccc([N+](=O)[O-])c2)C(=O)O1 (centres undefined),3.6%,16.8%,6.1%,i,1.3%,/,/,
CC(=O)Oc1ccc(C(=O)Nc2cccc(C(=O)NC(C)(C)C)c2)cc1,0.7%,-7.7%,/,-5.7%,-6.6%,/,/,
COc1ccc(OC)c(Nc2nc(NCCCN(C)C)nc(N)c2[N+](=O)[O-])c1,?,12.6µM*,-11.7%,?,35.5µM*,?,47.8*,
COc1ccc(Br)cc1/C=c1\sc2nc(-c3ccco3)nn2c1=O,-24.8%,?,7.94µM*,8.91µM*,35.5µM*,/,/,RECQ1 conf=20µM*;RECQ1 ADP FP=?;WRN helicase inh-2=17.1µM*;TO displacement=19.2µM*;BLM helicase inh-2=7.64µM*
COc1cccc(/C=N/NC(=S)Nc2cccc(S(=O)(=O)N(C)C)c2)c1,0.7%,2.9%,/,2.3%,-9.6%,/,/,
COC(=O)C1=C(C)N(c2cccc3ccccc23)C(=O)C1,-0.3%,5.2%,-6.6%,?,6.2%,-19.7%,/,
Cn1cnnc1SCC(=O)Nc1sc2c(c1C(N)=O)CCC2,?,31.6µM*,?,31.6µM*,12.6µM*,?,?,
O=C(COc1ccccc1C(=O)N/N=C\c1ccc(O)c(O)c1)N/N=C/c1ccc(O)c(O)c1,2µM*,1.58µM*,1.58µM*,1µM*,0.267µM*,/,16.9*,RECQ1 conf=2.24µM*;RECQ1 ADP FP=-14.4%[91.9 µM];WRN helicase inh-2=0.271µM*;TO displacement=19.2µM*;BLM helicase inh-2=0.121µM*
C#CCOCCOCCOCCNc1nc(N2CCN(C(=O)[C@H]([C@@H](C)O)n3cc(CCCCN)nn3)CC2)nc(N2CCN(C(=O)[C@H](CCCCN)n3cc(CCC(=O)O)nn3)CC2)n1,/,-3.7%,2.2%,/,-3.1%,/,/,
N=C1/C(=C/c2ccc(-c3cccc(C(=O)O)c3)o2)C(=O)N=C2SC=C(c3ccccc3)N12,?,?,/,?,35.5µM*,?,23.9*,
O=C(NC1CCCCCCC1)c1ccc(Br)o1,1.4%,15.4%,10.9%,/,4.2%,/,/,
O=C(CCCN1C(=O)/C(=C/c2ccco2)SC1=S)Nc1ccccc1C(=O)O,9.3%,?,7.08µM*,8.91µM*,31.6µM*,/,/,RECQ1 conf=28.2µM*;RECQ1 ADP FP=50.1µM*;L3MBTL1 inh-2=3.36*;AlphaScreen ctr2=-0.1%;WRN helicase inh-2=19.2µM*;TO displacement=-14.6%;BLM helicase inh-2=24.1µM*
COc1cccc(-n2c(SCc3cc(=O)oc4cc(O)c(O)cc34)nc3ccccc3c2=O)c1,10µM*,50.1µM*,31.6µM*,25.1µM*,28.2µM*,12.6µM*,26.9*,
O=C1CC(=O)N(Cc2ccco2)C(=O)N1,62.7%,28.2µM*,3.16µM*,?,25.1µM*,?,23.9*,WRN helicase inh-2=7.64µM*;TO displacement=29.7%;BLM helicase inh-2=4.29µM*

# Assay outcomes (PubChem BioAssay)
